Compound activity as filed in PubChem BioAssay.
Rows were chosen to be rich in hits. Some 1.4% of all compounds tested hit in one or more screens of this group.
Nrf2 activator = activates Nrf2 signaling. 410,000 tested, 0.31% active. AID 624171. AREc32 ARE-luciferase reporter (MCF7-derived line), luminescence, 24 h. Potency, µM (titrated, usually from 46.1 µM), most hits filed as activators; further: nearly all actives have a fitted effect of over 65% in size
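ARE activation measured as luciferase luminescence (Steady-Glo, 30 min RT) in AREc32_Fluc cells after 24 hr compound exposure at 37 deg C, 5% CO2; cells seeded overnight at 1000/well in OPTI-MEM, 5% FBS.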
IL2 activator = activators of IL-2; activation, % (series mostly up to about 46 µM); 360,000 tested, 0.065% active; AID 652025; IL-2 activation reporter assay, cell-based qHTS; stimulated with anti-CD3/CD4/CD28 beads; in transgenic mouse T cells; in the data active means activation above about 50%; inconclusive means mostly about 30% to 49%
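Unstimulated transgenic mouse T cells preincubated 60 min with compound, then stimulated with anti-CD3/anti-CD4-coated beads plus anti-CD28 for 18 h at 37 degrees C. IL-2 response read as EGFP and DsRed fluorescence by plate cytometry.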
N370S GC = inhibits or activates N370S mutant glucocerebrosidase | N370S GC spleen homogenate, 4MU-glucoside fluorescence | Potency, µM (top dose mostly 59.4 µM), hits mostly inhibitors | 330,000 tested, 0.092% active | AID 2101
BRCA1 expr act = activators of BRCA1 expression. MCF7-BRCA1-FFLuc reporter, luminescence, 48 h; response scale: scaled: vehicle 0%, 10 µM genistein 100%. Potency, µM (doses to about 46.1 µM), hits mostly activators. 380,000 tested, 1.1% active; further: nearly all actives have a fitted effect of over 80% in size
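Luminescence from a BRCA1-driven firefly luciferase in MCF7 cells was read after 48 h compound exposure at 37 C. Data normalized against DMSO and a 10microM genistein activation control, then curve-fitted across the titration.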
Chronic BCR inh = blocks chronic active B-cell receptor signaling | Potency, µM (series often up to 46.1 µM), actives largely listed as inhibitors | ABC-DLBCL IkBa-CBG/CBR reporter, luminescence ratio, 4 h | 340,000 tested, 0.05% active; active means well fitted inhibition curve with a large enough effect in the signal ratio, with a control signal flat, not every such curve was filed as active; inconclusive means small, poorly fitted or top-dose-only effect, or effect the other way, or a change in a side signal; the % refers to the signal ratio
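Compounds up to 46 uM were incubated four hours with TMD8 cells whose green CBG68 luciferase is fused to IkappaBalpha; red CBR luminescence normalised the signal, and concentration-effect curves were fitted to fusion, red and ratio data.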
Integrin act MD = activators of alpha7 integrin expression for muscular dystrophy. alpha7betagal myoblasts, beta-gal FDG fluorescence, 48 h. Potency, µM (highest dose often 38.3 µM), usual class: activators. 350,000 tested, 0.064% active; further: nearly all actives have a fitted effect of over 60% in size
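Alpha7betagal+/- myoblasts (passage 13) were plated 16-24 hr, then exposed to compounds (1:260 dilution of DMSO stock) for 48 hours at 37C. After MPER lysis, β-galactosidase reporter activity was read as FDG fluorescence (ex 480/em 540) after 30 minutes.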
Hits are given with their value; [ ] = another dose, or the depositor's remark. Unless noted, the call rests on the fitted dose curve; in most records, active means well fitted curve in the direction sought with a large enough effect; inconclusive means small, poorly fitted or top-dose-only effect, or another doubt; inactive means no such curve, though single readings can be large; an effect the other way counts as inactive or inconclusive.

Screening O=C(/C=C/c1cccc([N+](=O)[O-])c1)c1cccs1 returned Nrf2 activator 15.8µM, IL2 activator inactive, N370S GC inactive, BRCA1 expr act inactive, Chronic BCR inh inactive and Integrin act MD inactive.
Screening COCC(=O)Nc1nc2ccc(C)cc2s1 returned Nrf2 activator inactive, IL2 activator inactive, N370S GC inactive, BRCA1 expr act inactive, Chronic BCR inh inconclusive and Integrin act MD inactive.
`CC1CCC(NC(=O)N(CCCl)N=O)CC1` (centres undefined) gave Nrf2 activator inactive, IL2 activator inactive, N370S GC inactive and BRCA1 expr act 5.01µM.
Cc1nc(NC(=O)c2cccs2)ccc1Br was read as Nrf2 activator 16µM, IL2 activator inactive, N370S GC inactive, BRCA1 expr act inactive, Chronic BCR inh inconclusive and Integrin act MD inactive.
Screening Cc1cccc(-c2cc3nc(C)cc(C)n3n2)c1 returned Nrf2 activator inconclusive, IL2 activator inactive, N370S GC inactive, BRCA1 expr act 1.6µM, Chronic BCR inh inconclusive and Integrin act MD inactive.
For CCCc1noc(-c2ccc(-c3ccccc3)cc2)n1 the results were Nrf2 activator inactive, IL2 activator inactive, N370S GC inactive, BRCA1 expr act 8.9µM, Chronic BCR inh inconclusive and Integrin act MD inactive.
For COc1ccc(CNC(=O)c2cc3c(=O)n4ccccc4nc3n(Cc3cccnc3)c2=N)cc1 the results were Nrf2 activator inactive, IL2 activator 95, N370S GC inactive, BRCA1 expr act inactive, Chronic BCR inh inactive and Integrin act MD inactive[7.66 µM].
For CNC(=S)N/N=C(\C)c1ccc(Cl)s1 the results were Nrf2 activator inactive, IL2 activator inactive, N370S GC inactive, BRCA1 expr act inactive, Chronic BCR inh 16.4µM and Integrin act MD inactive.
`O=C(/C=C/Nc1ccc(F)cc1F)c1cccs1` gave Nrf2 activator inconclusive, IL2 activator inactive, N370S GC inactive, BRCA1 expr act inactive, Chronic BCR inh inconclusive and Integrin act MD inactive.
For Cc1ccc(OC(=O)c2ccc3nc(C)sc3c2)cc1 the results were Nrf2 activator inactive, IL2 activator 393.6, N370S GC inactive, BRCA1 expr act inactive, Chronic BCR inh inactive and Integrin act MD inconclusive.
`Cc1n[nH]c(=S)n1/N=C/c1ccc(OCc2ccc(Cl)cc2)cc1` gave Nrf2 activator inactive, IL2 activator inactive, N370S GC inactive, BRCA1 expr act 5µM, Chronic BCR inh inconclusive and Integrin act MD inactive.
For O=C(NCCO)c1ccc2c3n(nc2c1)-c1ccc(Cl)cc1CO3 the results were Nrf2 activator inactive, IL2 activator inactive, N370S GC inconclusive, BRCA1 expr act 3.2µM, Chronic BCR inh inactive and Integrin act MD inactive.
For CC(C)(C)c1ccc(OCCn2c(CCNC(=O)C3CCCCC3)nc3ccccc32)cc1 the results were BRCA1 expr act inactive.
Screening O=C(CC1c2cc(F)ccc2C=C(c2ccsc2)N1c1ccc(C#CCCO)cc1)c1ccco1 (centres undefined) returned Nrf2 activator inactive, IL2 activator inactive and BRCA1 expr act inactive.
Screening O=c1cc(COc2ccccc2[N+](=O)[O-])nc2sccn12 returned Nrf2 activator 8.9µM, IL2 activator inactive, N370S GC inactive, BRCA1 expr act inactive, Chronic BCR inh inactive and Integrin act MD inactive.
Screening CCOC(=O)C1=C(N)N(c2cc(S(=O)(=O)N3CCOCC3)ccc2Cl)C(=O)C1 returned Nrf2 activator inactive, IL2 activator inactive, N370S GC inactive, BRCA1 expr act inactive, Chronic BCR inh inactive and Integrin act MD inactive.
`Cc1cccc(-c2nnc(SCC(=O)N3CCCCC3)o2)c1` gave Nrf2 activator inactive.
For S=c1[nH]nc(-c2ccco2)n1/N=C/c1cccc(Cl)c1Cl the results were Nrf2 activator 8.9µM, IL2 activator inactive, N370S GC inactive, BRCA1 expr act inactive, Chronic BCR inh inactive and Integrin act MD inactive.
`Fc1ccc(COc2ccc(/C=N/n3cnnc3)cc2)cc1` gave Nrf2 activator inactive, IL2 activator inactive, N370S GC inactive, BRCA1 expr act 16µM, Chronic BCR inh inactive and Integrin act MD inactive.
`Cc1ccc(C(=O)NCC(=O)Nc2cc(C)ccn2)cc1` gave Nrf2 activator inactive, IL2 activator inactive, N370S GC inactive, BRCA1 expr act inactive, Chronic BCR inh inactive and Integrin act MD inactive.
`Cc1ccc(OC(=O)c2ccc(S(=O)(=O)N(C)C)cc2)c(-n2nc3ccccc3n2)c1` gave Nrf2 activator inactive, IL2 activator inactive, N370S GC inactive, BRCA1 expr act 13µM, Chronic BCR inh inactive and Integrin act MD inactive.
`O=C(c1ccc(F)cc1)c1cc2ccc(O)cc2oc1=O` gave Nrf2 activator inactive, IL2 activator inactive, N370S GC inactive, BRCA1 expr act inactive, Chronic BCR inh inconclusive and Integrin act MD inactive.
`Cc1cc(Oc2ccc(Cl)cc2Cl)nc(C#N)n1` gave BRCA1 expr act inactive.
For O=C(Nc1ccc(Br)cc1F)N1CCC2(CC1)Oc1ccccc1C(=O)N2Cc1ccccc1F the results were Nrf2 activator inactive.
Screening C=CCNC(=O)C1CCN(S(=O)(=O)c2ccc3ccccc3c2)CC1 returned Nrf2 activator inactive, IL2 activator inactive, N370S GC inactive, BRCA1 expr act inactive, Chronic BCR inh inactive and Integrin act MD inactive.
`CC(C)(C)Nc1nc(Cl)nc(Nc2ccccc2)n1` gave Nrf2 activator inactive, IL2 activator inactive, N370S GC inactive, BRCA1 expr act 11µM, Chronic BCR inh inconclusive and Integrin act MD inactive.
For COc1ccc(-c2noc(CSc3nc(N)c(-c4ccccc4)c(=O)[nH]3)n2)cc1 the results were Nrf2 activator inactive, IL2 activator inactive, N370S GC inconclusive, BRCA1 expr act inactive, Chronic BCR inh 16.4µM and Integrin act MD inactive.
For CC1=NN(C(=S)Nc2ccccc2)C(C)(C)C1 the results were Nrf2 activator inactive, IL2 activator inactive, N370S GC inactive, BRCA1 expr act inactive, Chronic BCR inh inactive and Integrin act MD inactive.
`COc1ccccc1CCNC(=O)C(=O)NCC(c1ccco1)S(=O)(=O)c1ccccc1` (centres undefined) gave Nrf2 activator inactive and Chronic BCR inh inactive.
`CNC(=O)/C(C#N)=C/c1ccc(-c2nc3ccccc3s2)o1` gave Nrf2 activator inactive, IL2 activator inactive, N370S GC inactive, BRCA1 expr act inactive, Chronic BCR inh inactive and Integrin act MD inactive.
Cc1n[nH]c(=S)n1/N=C/c1ccc(OCc2ccc(Cl)cc2Cl)cc1 was read as Nrf2 activator inactive, IL2 activator inactive, N370S GC inactive, BRCA1 expr act inconclusive, Chronic BCR inh inconclusive and Integrin act MD inactive.
For O=[N+]([O-])c1ccc(COc2cccc3cccnc23)cc1 the results were Nrf2 activator inactive, IL2 activator inactive, N370S GC inactive, BRCA1 expr act 11µM, Chronic BCR inh inactive and Integrin act MD inactive.
